Paper PMC11006913
Residue numbers refer to the chain shown, from its start.

Tests used:
Assay in all cases: PBM; 200 nM protein, PBS
Conditions in all cases: dsDNA, one strand shown
NKX2-6 [1] = target: T1, NKX2-6 (Homo sapiens, UniProt A6NCS4 118-204, R150C)
T1 sequence: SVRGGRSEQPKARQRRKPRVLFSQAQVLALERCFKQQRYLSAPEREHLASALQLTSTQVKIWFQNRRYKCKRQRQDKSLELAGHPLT

ALX1 [2] = target: ALX1 (Homo sapiens, UniProt Q15699 118-204, L144V)
ALX1 [3] = target: ALX1 (Homo sapiens, UniProt Q15699 118-204, L144R)
NKX3-2 [4] = target: NKX3-2 (Homo sapiens, UniProt P78367 192-278, P234S)
ALX1 [5] = target: ALX1 (Homo sapiens, UniProt Q15699 118-204)
NKX3-2 [6] = target: NKX3-2 (Homo sapiens, UniProt P78367 192-278)
PROP1 [7] = target: PROP1 (Homo sapiens, UniProt O75360 56-141)
PROP1 [8] = target: PROP1 (Homo sapiens, UniProt O75360 56-141, R99H)
PROP1 [9] = target: PROP1 (Homo sapiens, UniProt O75360 56-141, F88S)
NKX2-6 [10] = target: T2, NKX2-6 (Homo sapiens, UniProt A6NCS4 118-204)
T2 sequence: T1 sequence with C33R

NKX2-6 [11] = target: T3, NKX2-6 (Homo sapiens, UniProt A6NCS4 118-204, F151L)
T3 sequence: T1 sequence with C33R, F34L

ALX3 [12] = target: ALX3 (Homo sapiens, UniProt O95076 139-225, N203Q)
ALX3 [13] = target: ALX3 (Homo sapiens, UniProt O95076 139-225)
ALX3 [14] = target: ALX3 (Homo sapiens, UniProt O95076 139-225, L168Q)
ALX3 [15] = target: ALX3 (Homo sapiens, UniProt O95076 139-225, L168V)
ALX3 [16] = target: ALX3 (Homo sapiens, UniProt O95076 139-225, N203S)
MSX2 [17] = target: MSX2 (Homo sapiens, UniProt P35548 130-214, R199I)
MSX2 [18] = target: MSX2 (Homo sapiens, UniProt P35548 130-214)
MSX2 [19] = target: MSX2 (Homo sapiens, UniProt P35548 130-214, F161Y)
Chain of MSX2 (Homo sapiens, UniProt P35548 130-214, F161Y) (P35548 130-214 F161Y): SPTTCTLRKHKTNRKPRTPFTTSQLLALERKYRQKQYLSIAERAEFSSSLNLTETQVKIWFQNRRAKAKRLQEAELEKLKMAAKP

Chain of MSX2 (Homo sapiens, UniProt P35548 130-214) (P35548 130-214): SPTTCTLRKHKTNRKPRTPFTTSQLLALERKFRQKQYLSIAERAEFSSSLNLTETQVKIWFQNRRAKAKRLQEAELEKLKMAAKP
Chain of NKX3-2 (Homo sapiens, UniProt P78367 192-278, P234S) (P78367 192-278 P234S): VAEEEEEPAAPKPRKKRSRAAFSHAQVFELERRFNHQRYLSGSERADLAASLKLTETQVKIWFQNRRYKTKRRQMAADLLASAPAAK
Chain of ALX1 (Homo sapiens, UniProt Q15699 118-204, L144R) (Q15699 118-204 L144R): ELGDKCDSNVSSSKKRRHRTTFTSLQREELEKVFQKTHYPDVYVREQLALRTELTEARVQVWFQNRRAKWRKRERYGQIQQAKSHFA
Chain of ALX1 (Homo sapiens, UniProt Q15699 118-204, L144V) (Q15699 118-204 L144V): as the sequence (Q15699 118-204 L144R) above, with R27V counted along it
Chain of MSX2 (Homo sapiens, UniProt P35548 130-214, R199I) (P35548 130-214 R199I): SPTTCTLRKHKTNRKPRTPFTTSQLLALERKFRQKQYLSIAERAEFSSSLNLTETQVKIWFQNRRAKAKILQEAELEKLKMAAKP
Chain of ALX1 (Homo sapiens, UniProt Q15699 118-204) (Q15699 118-204): as the sequence (Q15699 118-204 L144R) above, with R27L counted along it
Chain of NKX3-2 (Homo sapiens, UniProt P78367 192-278) (P78367 192-278): as the sequence (P78367 192-278 P234S) above, with S43P counted along it
Chain of ALX3 (Homo sapiens, UniProt O95076 139-225, L168Q) (O95076 139-225 L168Q): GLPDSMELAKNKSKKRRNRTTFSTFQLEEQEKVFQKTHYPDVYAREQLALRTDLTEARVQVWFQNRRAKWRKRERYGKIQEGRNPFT
Chain of PROP1 (Homo sapiens, UniProt O75360 56-141, F88S) (O75360 56-141 F88S): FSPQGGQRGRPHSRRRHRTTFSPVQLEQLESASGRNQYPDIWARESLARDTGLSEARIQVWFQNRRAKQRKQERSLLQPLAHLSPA
Chain of ALX3 (Homo sapiens, UniProt O95076 139-225, L168V) (O95076 139-225 L168V): as the sequence (O95076 139-225 L168Q) above, with Q30V counted along it
Chain of PROP1 (Homo sapiens, UniProt O75360 56-141, R99H) (O75360 56-141 R99H): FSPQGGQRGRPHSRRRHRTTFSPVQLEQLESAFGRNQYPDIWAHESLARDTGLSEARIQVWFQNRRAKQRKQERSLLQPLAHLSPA
Chain of ALX3 (Homo sapiens, UniProt O95076 139-225) (O95076 139-225): as the sequence (O95076 139-225 L168Q) above, with Q30L counted along it
Chain of PROP1 (Homo sapiens, UniProt O75360 56-141) (O75360 56-141): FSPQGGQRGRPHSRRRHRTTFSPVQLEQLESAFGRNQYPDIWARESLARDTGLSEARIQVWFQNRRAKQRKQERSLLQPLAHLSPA
Chain of ALX3 (Homo sapiens, UniProt O95076 139-225, N203S) (O95076 139-225 N203S): as the sequence (O95076 139-225 L168Q) above, with Q30L, N65S counted along it
Chain of ALX3 (Homo sapiens, UniProt O95076 139-225, N203Q) (O95076 139-225 N203Q): as the sequence (O95076 139-225 L168Q) above, with Q30L, N65Q counted along it

## CGCGGGCC
NKX2-6 [1]
  binding signal: 9.38 upbm affinity estimate (log intensity, higher = more binding, comparable within an allelic series)
ALX1 [2]
  binding signal: 6.41 upbm affinity estimate (log intensity, higher = more binding, comparable within an allelic series)
ALX1 [3]
  binding signal: 6.28 upbm affinity estimate (log intensity, higher = more binding, comparable within an allelic series)
NKX3-2 [4]
  binding signal: 10.4 upbm affinity estimate (log intensity, higher = more binding, comparable within an allelic series)
ALX1 [5]
  binding signal: 6.3 upbm affinity estimate (log intensity, higher = more binding, comparable within an allelic series)
NKX3-2 [6]
  binding signal: 10.4 upbm affinity estimate (log intensity, higher = more binding, comparable within an allelic series)

## AGCCCCCG
NKX2-6 [1]
  binding signal: 9.1 upbm affinity estimate (log intensity, higher = more binding, comparable within an allelic series)
PROP1 [7]
  binding signal: 6.76 upbm affinity estimate (log intensity, higher = more binding, comparable within an allelic series)
PROP1 [8]
  binding signal: 6.62 upbm affinity estimate (log intensity, higher = more binding, comparable within an allelic series)
PROP1 [9]
  binding signal: 6.15 upbm affinity estimate (log intensity, higher = more binding, comparable within an allelic series)

## GACCCGAC
NKX2-6 [1]
  binding signal: 9.44 upbm affinity estimate (log intensity, higher = more binding, comparable within an allelic series)
NKX3-2 [4]
  binding signal: 10.7 upbm affinity estimate (log intensity, higher = more binding, comparable within an allelic series)
NKX3-2 [6]
  binding signal: 10.7 upbm affinity estimate (log intensity, higher = more binding, comparable within an allelic series)

## GGGGGACC
NKX2-6 [1]
  binding signal: 8.9 upbm affinity estimate (log intensity, higher = more binding, comparable within an allelic series)
NKX2-6 [10]
  binding signal: 9.01 upbm affinity estimate (log intensity, higher = more binding, comparable within an allelic series)
NKX2-6 [11]
  binding signal: 8.91 upbm affinity estimate (log intensity, higher = more binding, comparable within an allelic series)

## AAGTGCAC
NKX2-6 [1]
  binding signal: 11.6 upbm affinity estimate (log intensity, higher = more binding, comparable within an allelic series)
NKX3-2 [4]
  binding signal: 12.6 upbm affinity estimate (log intensity, higher = more binding, comparable within an allelic series)
NKX3-2 [6]
  binding signal: 12.7 upbm affinity estimate (log intensity, higher = more binding, comparable within an allelic series)

## ATCACTTA
NKX2-6 [1]
  binding signal: 11.6 upbm affinity estimate (log intensity, higher = more binding, comparable within an allelic series)
NKX2-6 [10]
  binding signal: 13.3 upbm affinity estimate (log intensity, higher = more binding, comparable within an allelic series)
NKX2-6 [11]
  binding signal: 10.4 upbm affinity estimate (log intensity, higher = more binding, comparable within an allelic series)

## AAGTGCTC
NKX2-6 [1]
  binding signal: 11.6 upbm affinity estimate (log intensity, higher = more binding, comparable within an allelic series)
NKX3-2 [4]
  binding signal: 12.5 upbm affinity estimate (log intensity, higher = more binding, comparable within an allelic series)
NKX3-2 [6]
  binding signal: 12.7 upbm affinity estimate (log intensity, higher = more binding, comparable within an allelic series)

## CCGTGGGA
NKX2-6 [1]
  binding signal: 9.37 upbm affinity estimate (log intensity, higher = more binding, comparable within an allelic series)
ALX1 [2]
  binding signal: 6.49 upbm affinity estimate (log intensity, higher = more binding, comparable within an allelic series)
ALX1 [3]
  binding signal: 6.42 upbm affinity estimate (log intensity, higher = more binding, comparable within an allelic series)
ALX1 [5]
  binding signal: 6.53 upbm affinity estimate (log intensity, higher = more binding, comparable within an allelic series)

## GGGGGCGA
NKX2-6 [1]
  binding signal: 9.39 upbm affinity estimate (log intensity, higher = more binding, comparable within an allelic series)
ALX3 [12]
  binding signal: 7.73 upbm affinity estimate (log intensity, higher = more binding, comparable within an allelic series)
ALX3 [13]
  binding signal: 7.8 upbm affinity estimate (log intensity, higher = more binding, comparable within an allelic series)
ALX3 [14]
  binding signal: 7.65 upbm affinity estimate (log intensity, higher = more binding, comparable within an allelic series)
ALX3 [15]
  binding signal: 7.66 upbm affinity estimate (log intensity, higher = more binding, comparable within an allelic series)
ALX3 [16]
  binding signal: 7.72 upbm affinity estimate (log intensity, higher = more binding, comparable within an allelic series)

## CATTTTGA
MSX2 [17]
  binding signal: 10.3 upbm affinity estimate (log intensity, higher = more binding, comparable within an allelic series)
MSX2 [18]
  binding signal: 10.6 upbm affinity estimate (log intensity, higher = more binding, comparable within an allelic series)
MSX2 [19]
  binding signal: 10.5 upbm affinity estimate (log intensity, higher = more binding, comparable within an allelic series)

## CCCCTACG
MSX2 [17]
  binding signal: 9.54 upbm affinity estimate (log intensity, higher = more binding, comparable within an allelic series)
MSX2 [18]
  binding signal: 9.48 upbm affinity estimate (log intensity, higher = more binding, comparable within an allelic series)
MSX2 [19]
  binding signal: 9.63 upbm affinity estimate (log intensity, higher = more binding, comparable within an allelic series)

## GCAATCAA
MSX2 [17]
  binding signal: 10.9 upbm affinity estimate (log intensity, higher = more binding, comparable within an allelic series)

## AATTTTTA
MSX2 [17]
  binding signal: 11.1 upbm affinity estimate (log intensity, higher = more binding, comparable within an allelic series)
MSX2 [18]
  binding signal: 11.9 upbm affinity estimate (log intensity, higher = more binding, comparable within an allelic series)
MSX2 [19]
  binding signal: 11.6 upbm affinity estimate (log intensity, higher = more binding, comparable within an allelic series)

## GAGGTGGC
MSX2 [17]
  binding signal: 9.4 upbm affinity estimate (log intensity, higher = more binding, comparable within an allelic series)
ALX1 [2]
  binding signal: 6.34 upbm affinity estimate (log intensity, higher = more binding, comparable within an allelic series)
ALX1 [3]
  binding signal: 6.43 upbm affinity estimate (log intensity, higher = more binding, comparable within an allelic series)
MSX2 [18]
  binding signal: 9.42 upbm affinity estimate (log intensity, higher = more binding, comparable within an allelic series)
MSX2 [19]
  binding signal: 9.41 upbm affinity estimate (log intensity, higher = more binding, comparable within an allelic series)
ALX1 [5]
  binding signal: 6.4 upbm affinity estimate (log intensity, higher = more binding, comparable within an allelic series)
